From PubChem BioAssay
“And” between values parts separate entries of the source, which are not always exact repeats. Equal values may be shown once. The source made the active and inactive calls.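 Rule for the calls, unless noted: active = compound that reduces growth-factor-driven endothelial tube area in a mixed cell culture, no cutoff stated; inactive = the rest.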

Experiments:
[1] = Wnt pathway potentiators raising nuclear beta-catenin – imaging, WNT3A-conditioned medium, mouse C2C12, NPC library, primary screen (AID 1117326; in the data active = nuclear beta-catenin stimulation mostly above about 4.2%, no sharp cut-off; inactive = mostly below about 10%); conditions: stronger effect = higher value
[2] = stimulators of insulin release from INS-1E, primary screen, cell-based, 5 mM glucose, NPC library (AID 1117329;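 active = compound raises insulin release from rat beta cells at 5 mM glucose, no numeric limit stated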); conditions: rat INS-1E insulin secretion, at 10 µM, stronger effect = higher value
[3] = growth inhibition of GSK3B-pretreated HCT116 cells – cell-based, CellTiter-Glo, 0.2 to 20 µM (AID 1117336;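 active = compounds lowering colon cancer cell viability after pretreatment blocking the GSK3B kinase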); conditions: HCT116 viability after GSK3B inhibitor, at 20 µM, stronger effect = higher value
[4] = inhibition of endothelial tube formation, primary screen, imaging, VEGF stimulated, CD31 staining, tube area, NPC library (AID 1117340); conditions: VEGF-stimulated ADSC/ECFC co-culture, at 10 µM, stronger effect = higher value
[5] = GLP1 release stimulators, primary, NCI-H716, NPC library (AID 1117341;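 active = compound raises GLP1 secretion from the human gut endocrine cells, with no numeric limit stated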); conditions: NCI-H716 cells, at 10 µM, stronger effect = higher value
[6] = HCT116 colon cancer cell growth inhibition, primary screen, CellTiter-Glo luminescence, NPC library (AID 1117342;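 active = compounds that lower survival of HCT116 colon cancer cells in the luminescence readout, no numeric limit stated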); conditions: at 20 µM (top of the series)
[7] = reduced SW480 viability measured with CellTiter-Glo, NPC library, primary (AID 1117343;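 active = compounds that lower viability of the colon cancer cells in the luminescence readout, with no numeric limit stated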); conditions: CellTiter-Glo luminescence; at 20 µM (top of the series) unless noted
[8] = NPC library primary testing for decreased DLD-1 cell viability via CellTiter-Glo (AID 1117346;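 active = compounds that lower survival of DLD-1 colon cancer cells in the luminescence readout, no cutoff given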); conditions: DLD-1 viability, CellTiter-Glo luminescence; at 20 µM (top of the series)
[9] = EMT-state selective cytotoxicity in co-culture – imaging, PC-3E GFP, TEM4-18 mCherry, primary screen (AID 1345086;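 active = compounds killing one labelled cell type while sparing the other, by normalised counts and ratio limits, not self-fluorescent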;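 for all read-outs here: cells exposed to compound for 72 h before imaging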;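 for red/green cell ratio (normalised): normalised mesenchymal count divided by normalised epithelial count so high means epithelial killing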); conditions: PC-3E GFP / TEM4-18 mCherry co-culture, imaging cell counts, at 1 µM; for red/green cell ratio (normalised): actives lie on both sides, counts scaled to control wells, 1 = unselective
[10] = viability loss with induced miR-34 in A549 – imaging, A549 dox-inducible miR-34, nuclei and caspase counts, primary screen (AID 1347080;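 active = compounds whose cell count with miR-34 switched on is under 0.7 times the count with it off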); conditions: A549 miR-34 inducible, Hoechst nuclei count, 48 h
[11] = target: NAD(+) hydrolase SARM1 (Homo sapiens) (UniProt Q6SZW1); experiment: blocking NAD cleavage by SARM1 SAM-TIR – cell lysate, NAD-Glo luminescence (AID 1508614;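 active = compound whose remaining NAD level is above about 45 nM, limit read from the data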;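 note: higher remaining NAD means stronger inhibition of SARM1 NADase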); conditions: SAM-TIR HEK293T lysate NADase, at 1 µM, stronger effect = higher value
[12] = compounds altering viability of human ES cells (AID 493140; call rule not given here;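 note: cells exposed to compounds for four days before counting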); conditions: human embryonic stem cell survival screen; stronger effect = higher value
[13] = P. berghei load reduction in hepatocytes – cell-based, HepG2, luciferase luminescence, HepG2 viability, primary screen (AID 624349; in the data active = parasite load remaining mostly below about 12%, no sharp cut-off; inactive = mostly above about 10%;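 note: 100% = mean of DMSO negative control wells on the same plate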); conditions: P. berghei liver stage in HepG2, luciferase luminescence, concentration not given here; parasite load remaining: stronger effect = lower value; viability: measured here: HepG2 viability without parasites
[14] = MELAS cybrid and Rieske KO viability enhancers – cell-based, MELAS cybrids, Rieske KO mouse fibroblasts, CellTiter-Glo, primary screen (AID 1508586;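 active = mean z-score across replicates of 1.96 or higher in either the MELAS or the Rieske mutant cell line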;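 note: z relative to plate mean and SD of compound and empty wells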); conditions: low glucose
[15] = measured here: epithelial PC-3E GFP cell survival
[16] = measured here: mesenchymal TEM4-18 mCherry cell survival
[17] = stronger effect = lower value, cell number ratio, induced over uninduced
[18] = measured here: relative caspase fold change +Dox/-Dox
[19] = measured here: total cells with miR-34 induction, stronger effect = lower value
[20] = measured here: total cells without miR-34 induction
[21] = MELAS cybrid survival, CellTiter-Glo 48 h, stronger effect = higher value
[22] = Rieske KO mouse fibroblast survival, CellTiter-Glo 72 h

Sequence of NAD(+) hydrolase SARM1 (Homo sapiens) (Q6SZW1 whole entry, looked up): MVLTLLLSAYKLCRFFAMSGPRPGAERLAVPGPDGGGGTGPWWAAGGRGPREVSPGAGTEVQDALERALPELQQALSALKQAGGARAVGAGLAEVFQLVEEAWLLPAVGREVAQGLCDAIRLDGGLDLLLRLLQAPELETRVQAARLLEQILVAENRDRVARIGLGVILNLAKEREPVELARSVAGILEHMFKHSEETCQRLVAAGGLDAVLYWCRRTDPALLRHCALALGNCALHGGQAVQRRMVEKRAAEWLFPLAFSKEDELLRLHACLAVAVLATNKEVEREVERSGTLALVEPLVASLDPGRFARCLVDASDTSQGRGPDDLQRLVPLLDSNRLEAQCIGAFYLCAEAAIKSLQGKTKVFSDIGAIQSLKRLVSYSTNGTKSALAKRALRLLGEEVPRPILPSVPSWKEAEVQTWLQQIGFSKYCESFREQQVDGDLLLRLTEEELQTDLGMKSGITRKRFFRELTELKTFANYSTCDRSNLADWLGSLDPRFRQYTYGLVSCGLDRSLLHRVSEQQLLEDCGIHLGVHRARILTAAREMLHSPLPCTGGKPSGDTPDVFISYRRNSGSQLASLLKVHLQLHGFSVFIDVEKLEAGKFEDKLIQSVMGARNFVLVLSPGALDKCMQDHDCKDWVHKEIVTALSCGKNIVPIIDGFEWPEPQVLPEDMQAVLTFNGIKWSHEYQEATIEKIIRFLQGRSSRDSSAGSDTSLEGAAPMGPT

CCCCOCCOCCOCc1cc2c(cc1CCC)OCO2
nuclear beta-catenin stimulation ([1]; at 10 µM): 0.2% (inactive) | nuclear beta-catenin stimulation ([1]; stimulation, at 2 µM): 1.7% | insulin secretion stimulation [2]: 1.3% (inactive) | viability decrease [3]: -13.9% (inactive) | tube area decrease [4]: -2.7% (inactive) | GLP1 secretion stimulation [5]: -2.6% (inactive) | inhibition of viability [6]: 24.7% (inactive) | viability decrease (inhibition) [7]: 11.6% (inactive) | viability decrease (inhibition) [8]: 14.4% (inactive) | red/green cell ratio (normalised) [9]: 0.78 (inactive) | normalised cell number [9, 15]: 1.28 | normalised cell number [9, 16]: 1 | fold change [10, 17]: 0.878 (inactive) | fold change [10, 18]: 0.573 | cell count [10, 19]: 7660 | cell count [10, 20]: 8730 | remaining NAD [11]: 10 nM (inactive)

COc1cc(/C=C/C(N)=O)cc(OC)c1OC
nuclear beta-catenin stimulation ([1]; at 10 µM): 1.1% (inactive) | nuclear beta-catenin stimulation ([1]; stimulation, at 2 µM): 0.6% | insulin secretion stimulation [2]: 0.8% (inactive) | viability decrease [3]: -4.6% (inactive) | tube area decrease [4]: 11.9% (inactive) | GLP1 secretion stimulation [5]: 0.1% (inactive) | inhibition of viability [6]: -6% (inactive) | viability decrease (inhibition) [7]: 6.6% (inactive) | viability decrease (inhibition) [8]: 4.6% (inactive) | red/green cell ratio (normalised) [9]: 0.8 (inactive) | normalised cell number [9, 15]: 1.28 | normalised cell number [9, 16]: 1.03 | fold change [10, 17]: 0.933 (inactive) | fold change [10, 18]: 0.864 | cell count [10, 19]: 8570 | cell count [10, 20]: 9180 | remaining NAD [11]: 10 nM (inactive)

Cc1ncc(CSSCc2cnc(C)c(O)c2CO)c(CO)c1O
nuclear beta-catenin stimulation ([1]; at 10 µM): 0.2% (inactive) | nuclear beta-catenin stimulation ([1]; stimulation, at 2 µM): -2.2% | insulin secretion stimulation [2]: 1.7% (inactive) | viability decrease [3]: 4.2% (inactive) | tube area decrease [4]: -25.7% (inactive) | GLP1 secretion stimulation [5]: 6.7% (inactive) | inhibition of viability [6]: 14.3% (inactive) | viability decrease (inhibition) [7]: 6.1% (inactive) | viability decrease (inhibition) [8]: 15.6% (inactive) | red/green cell ratio (normalised) [9]: 0.89 (inactive) | normalised cell number [9, 15]: 1.03 | normalised cell number [9, 16]: 0.92 | fold change [10, 17]: 0.95 (inactive) | fold change [10, 18]: 0.868 | cell count [10, 19]: 8920 | cell count [10, 20]: 9390 | remaining NAD [11]: 10 nM (inactive)

NC(=O)NS(=O)(=O)c1ccc(N)cc1
nuclear beta-catenin stimulation ([1]; at 10 µM): -1.6% (inactive) | nuclear beta-catenin stimulation ([1]; stimulation, at 2 µM): 0.3% | insulin secretion stimulation [2]: 5.8% (inactive) | viability decrease [3]: -1.6% (inactive) | tube area decrease [4]: -10.6% (inactive) | GLP1 secretion stimulation [5]: -4.5% (inactive) | inhibition of viability [6]: 6.1% (inactive) | viability decrease (inhibition) [7]: 75.8% (active) | viability decrease (inhibition) [8]: -12.6% (inactive) | red/green cell ratio (normalised) [9]: 0.74 (inactive) | normalised cell number [9, 15]: 1.37 | normalised cell number [9, 16]: 1.02 | fold change [10, 17]: 0.96 (inactive) | fold change [10, 18]: 0.945 | cell count [10, 19]: 8990 | cell count [10, 20]: 9360 | remaining NAD [11]: 10 nM (inactive)

COc1ccc(Cc2cnc(N)nc2N)cc1OC
nuclear beta-catenin stimulation ([1]; at 10 µM): -0.5% (inactive) | nuclear beta-catenin stimulation ([1]; stimulation, at 2 µM): -0.6% | insulin secretion stimulation [2]: 0.9% (inactive) | viability decrease [3]: -3.05% (inactive) | tube area decrease [4]: -28.9% (inactive) | GLP1 secretion stimulation [5]: 2.9% (inactive) | inhibition of viability [6]: -12.4% (inactive) | viability decrease (inhibition) [7]: 6.9% (inactive) | viability decrease (inhibition) [8]: -5.4% (inactive) | red/green cell ratio (normalised) [9]: 1.2 (inactive) | normalised cell number [9, 15]: 1.03 | normalised cell number [9, 16]: 1.23 | fold change [10, 17]: 1.04 (inactive) | fold change [10, 18]: 0.896 | cell count [10, 19]: 9080 | cell count [10, 20]: 8710 | remaining NAD [11]: 10 nM (inactive)

CC1(O)CCC(C(C)(C)O)CC1 (centres undefined)
nuclear beta-catenin stimulation ([1]; at 10 µM): -0.3% (inactive) | nuclear beta-catenin stimulation ([1]; stimulation, at 2 µM): 1.1% | insulin secretion stimulation [2]: 1.4% (inactive) | viability decrease [3]: -1.3% (inactive) | tube area decrease [4]: 2.4% (inactive) | GLP1 secretion stimulation [5]: -5.3% (inactive) | inhibition of viability [6]: 1.1% (inactive) | viability decrease (inhibition) [7]: 5.7% (inactive) | viability decrease (inhibition) [8]: -8.9% (inactive) | red/green cell ratio (normalised) [9]: 1.09 (inactive) | normalised cell number [9, 15]: 0.89 | normalised cell number [9, 16]: 0.97 | fold change [10, 17]: 0.976 (inactive) | fold change [10, 18]: 0.869 | cell count [10, 19]: 8640 | cell count [10, 20]: 8850 | remaining NAD [11]: 10 nM (inactive)

Cc1cc2c(cc1S(N)(=O)=O)S(=O)(=O)CCC2
survival [12]: 26.1 (inactive) | parasite load remaining [13]: 38.3% (inactive) and 103% (inactive) | viability [13]: 50.2% and 93.9% | nuclear beta-catenin stimulation ([1]; at 10 µM): -0.4% (inactive) | nuclear beta-catenin stimulation ([1]; stimulation, at 2 µM): 1% | insulin secretion stimulation [2]: 1.4% (inactive) | viability decrease [3]: -10.3% (inactive) | tube area decrease [4]: 3.5% (inactive) | GLP1 secretion stimulation [5]: -0.7% (inactive) | inhibition of viability [6]: -0.03% (inactive) | viability decrease (inhibition) [7]: 3.2% (inactive) | viability decrease (inhibition) [8]: -1.8% (inactive) | red/green cell ratio (normalised) [9]: 0.91 (inactive) | normalised cell number [9, 15]: 0.86 | normalised cell number [9, 16]: 0.78 | fold change [10, 17]: 0.932 (inactive) | fold change [10, 18]: 1.01 | cell count [10, 19]: 8570 | cell count [10, 20]: 9200 | z-score [14, 21]: -0.881 (inactive) | z-score [14, 22]: 0.124 | remaining NAD [11]: 10 nM (inactive)

CC(O)C(=O)O (centres undefined)
nuclear beta-catenin stimulation ([1]; at 10 µM): 2.5% (inactive) | nuclear beta-catenin stimulation ([1]; stimulation, at 2 µM): 3% | insulin secretion stimulation [2]: -0.6% (inactive) | viability decrease [3]: -5.3% (inactive) | tube area decrease [4]: 8.4% (inactive) | GLP1 secretion stimulation [5]: 3.4% (inactive) | inhibition of viability [6]: 2.73% (inactive) | viability decrease (inhibition) [7]: -11.7% (inactive) | viability decrease (inhibition) [8]: -8.5% (inactive) | red/green cell ratio (normalised) [9]: 1.08 (inactive) | normalised cell number [9, 15]: 1.05 | normalised cell number [9, 16]: 1.14 | fold change [10, 17]: 0.885 (inactive) | fold change [10, 18]: 0.852 | cell count [10, 19]: 8900 | cell count [10, 20]: 10100 | remaining NAD [11]: 10 nM (inactive)

Cc1cccc(C)c1NC(=O)c1ccccc1C(=O)O
nuclear beta-catenin stimulation ([1]; at 10 µM): 0.1% (inactive) | nuclear beta-catenin stimulation ([1]; stimulation, at 2 µM): 0.7% | insulin secretion stimulation [2]: -0.4% (inactive) | viability decrease [3]: -4.6% (inactive) | tube area decrease [4]: -28.9% (inactive) | GLP1 secretion stimulation [5]: 1.9% (inactive) | inhibition of viability [6]: 3.1% (inactive) | viability decrease (inhibition) [7]: 49.6% (inactive) | viability decrease (inhibition) [8]: 17.1% (inactive) | red/green cell ratio (normalised) [9]: 0.84 (inactive) | normalised cell number [9, 15]: 0.94 | normalised cell number [9, 16]: 0.79 | fold change [10, 17]: 0.96 (inactive) | fold change [10, 18]: 0.664 | cell count [10, 19]: 8770 | cell count [10, 20]: 9130 | remaining NAD [11]: 10 nM (inactive)

C[C@H](O)C(=O)Nc1c(I)c(C(=O)NC(CO)CO)c(I)c(C(=O)NC(CO)CO)c1I
survival [12]: 3.75 (inactive) | parasite load remaining [13]: 99% (inactive) | viability [13]: 105% | nuclear beta-catenin stimulation ([1]; at 10 µM): -2.7% (inactive) | nuclear beta-catenin stimulation ([1]; stimulation, at 2 µM): 2.4% | insulin secretion stimulation [2]: 3.4% (inactive) | viability decrease [3]: 0.8% (inactive) | tube area decrease [4]: -18.2% (inactive) | GLP1 secretion stimulation [5]: 0.1% (inactive) | inhibition of viability [6]: -1.3% (inactive) | viability decrease (inhibition) [7]: 15% (inactive) | viability decrease (inhibition) [8]: -3.1% (inactive) | red/green cell ratio (normalised) [9]: 1.21 (inactive) | normalised cell number [9, 15]: 0.98 | normalised cell number [9, 16]: 1.18 | fold change [10, 17]: 0.849 (inactive) | fold change [10, 18]: 2.22 | cell count [10, 19]: 8600 | cell count [10, 20]: 10100 | z-score [14, 21]: -0.551 (inactive) | z-score [14, 22]: -0.888
